Sampled rows, rich in hits. Any-hit rate of the full collection: about 2.4%.
ANO1 activ: mouse TMEM16A channel activation, primary screen | HEK293 TMEM16A/YFP-H148Q/I152L, iodide quench fluorescence; hits give low values | Q8BHY3 | 340,000 compounds, 0.3% hits | B-score at 10 µM | AID 623877;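 active means fluorescence-ratio B-score plate-corrected deviation score at least 3 library SD below zero, with starting fluorescence score within 5 deviations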;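 further: channel opened by trigger with iodide after compound preincubation; score built on the fluorescence ratio of max minus min over baseline; more negative score means more quench and so TMEM16A activation or potentiation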
TLR9-MyD88 block: inhibitors of human TLR9-MyD88 binding | Q9NR96+Q99836 | inhibition, % at 4.98 µM | CHO BLA complementation TLR9-MyD88, CCF4 FRET ratio | 340,000 compounds, 0.21% hits;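 active means inhibition above the mean over all tested compounds plus 3 SD, cut at about 21% in these data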;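 further: 0% = DMSO only wells and 100% = clavulanate BLA inhibitor control wells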
NOD2 RIPK2 PPI: blocks binding of human NOD2 to RIPK2; O43353; CHO BLA complementation NOD2-RIPK2, CCF4 ratio; inhibition, % at 4.98 µM; 360,000 compounds, 0.38% hits; in the data active means inhibition above about 21%;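 further: 0% = vehicle only and 100% = reference blocker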
m5-HT2A agonist: agonists of mouse serotonin 5-HT2A receptor (HTR2A); 360,000 compounds, 0.66% hits; AID 624169; P35363; activation, % at 7.6 µM; CHO-K1 mHTR2A beta-arrestin complementation, luminescence; percent of 30 µM serotonin response;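 active means activation above a run cutoff, the mean activation of all tested compounds plus 3 SD, cut at about 14% in these data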;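 further: 0% = plate median of compound wells and 100% = 30 µM serotonin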
Target sequence (P35363 whole entry, looked up): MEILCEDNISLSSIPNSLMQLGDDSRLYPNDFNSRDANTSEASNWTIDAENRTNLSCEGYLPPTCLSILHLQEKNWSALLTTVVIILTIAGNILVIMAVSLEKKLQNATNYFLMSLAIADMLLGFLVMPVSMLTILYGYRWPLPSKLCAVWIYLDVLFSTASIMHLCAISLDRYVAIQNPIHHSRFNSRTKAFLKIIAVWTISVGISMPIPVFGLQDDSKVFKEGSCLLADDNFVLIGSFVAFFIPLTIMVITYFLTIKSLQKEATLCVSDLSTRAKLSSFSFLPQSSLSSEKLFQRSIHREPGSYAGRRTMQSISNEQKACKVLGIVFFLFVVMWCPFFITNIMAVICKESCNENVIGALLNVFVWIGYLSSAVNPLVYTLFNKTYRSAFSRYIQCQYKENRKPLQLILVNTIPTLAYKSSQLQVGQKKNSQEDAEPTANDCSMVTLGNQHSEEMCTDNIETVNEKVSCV
TMEM16A inh: blocks the mouse calcium-activated chloride channel TMEM16A; Q8BHY3; HEK293 TMEM16A/YFP iodide influx fluorescence, ionomycin; normalized B-score (activity score, 25-100; higher = stronger inhibition) at 10 µM; 310,000 compounds, 1.2% hits; AID 588511;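 active means ratio plate-corrected score three or more library SD toward inhibition, starting fluorescence score within five deviations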;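 further: score derived from kinetic fluorescence span divided by baseline fluorescence per well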
TLR4-MyD88 BLA: blocks binding of human TLR4 to MyD88; O00206+Q99836; HeLa CL3-4 TLR4/MyD88 BLA complementation, FRET ratio; inhibition, % at 8.4 µM; 200,000 compounds, 0.18% hits; AID 861; in the data active means inhibition above about 25%;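 further: 0% = vehicle and 100% = reference inhibitor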
TMEM16A reconf: TMEM16A (mouse) chloride channel inhibition, re-confirmation; shares compounds with TMEM16A inh; HEK293 TMEM16A/YFP-H148Q, iodide quench fluorescence; ionomycin added to raise cell calcium; inhibition, % at 10 µM; 2,300 compounds, 39% hits; AID 652189;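 active means mean duplicate percent inhibition, scaled so buffer wells are 0 and the reference blocker 100, over three buffer SD above buffer mean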
HEK293 Ca mobil: calcium mobilization counter-screen hit for TMEM16A inhibitor series. 2,300 compounds, 2% hits. AID 652231. calcium response (% of ionomycin), % at 10 µM. shares compounds with TMEM16A inh. TMEM16A/YFP HEK293, Fluo4 calcium mobilization;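 active means duplicate-averaged calcium signal over 20% of the ionomycin maximum, relative to buffer baseline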;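 further: each well's signal is peak minus trough fluorescence divided by its pre-addition baseline; 0% = buffer wells and 100% = ionomycin wells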
Parental YFP cnt: acts in parental YFP-HEK293 cells lacking TMEM16A, counter-screen. shares compounds with TMEM16A inh. iodide YFP quench, ionomycin. YFP ratio F(max-min)/F0 at 10 µM. 2,300 tested, under 10 active. AID 652233;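 active means yellow fluorescent protein signal ratio exceeding the buffer control mean by over 5 SD of those controls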;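 further: ratio is mean of duplicate wells from kinetic YFP trace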
ClC-1 rat inh: rat ClC-1 inhibition, TMEM16A specificity screen. AID 652236. 2,300 tested, under 10 active. ratio percent, % at 10 µM. CHO ClC-1-YFP, iodide influx fluorescence quench; iodide control reads 0, buffer control 100. shares compounds with TMEM16A inh;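 active means duplicate-mean ratio percent above the mean of iodide-only control wells, which defines zero, plus 5 of their SD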;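 further: higher percent means stronger block of ClC-1 iodide influx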
Active calls of the source: *; i = inactive; nt = not tested or not shown.

SMILES	ANO1 activ	TLR9-MyD88 block	NOD2 RIPK2 PPI	m5-HT2A agonist	TMEM16A inh	TLR4-MyD88 BLA	TMEM16A reconf	HEK293 Ca mobil	Parental YFP cnt	ClC-1 rat inh
O=C(NCCCSc1ccccc1)c1cc(Br)ccc1O	i	4	3	-15	100*	nt	52%*	i	-1.3	-24
COc1ccccc1OCc1nc(C#N)c(NCCCn2ccnc2)o1	i	4	-7	-2	i	-4	nt	nt	nt	nt
O=C(O)/C(=C\c1ccccc1OC(F)F)c1ccc(-c2ccccc2)cc1	i	4	-2	-2	i	nt	nt	nt	nt	nt
Cc1csc(NC(=O)CCCSc2nc3ccccc3s2)n1	i	7	-8	2	100*	-21	i	32%*	-0.99	-11
COc1ccc(-c2ccc(-c3nnc(Cc4ccc(OC)c(OC)c4)o3)cc2)cc1	i	-12	3	1	25*	17	i	i	-1.3	-2
CN(C)S(=O)(=O)c1cccc(COC(=O)c2ccc(Cl)cc2O)c1	i	5	-1	6	100*	nt	28%*	i	-0.88	-24
O=S(=O)(c1ccc(NC(=S)N/N=C/c2ccc(O)c(O)c2)cc1)N1CCOCC1	i	-2	-13	-6	i	nt	nt	nt	nt	nt
Cc1ccccc1-n1nc2c(c1NC(=O)c1cc3ccccc3oc1=O)CS(=O)C2 (configuration not stated)	i	1	7	9	i	7	nt	nt	nt	nt
Cc1cc(C)cc(NC(=S)N(CCN2CCCCC2)Cc2ccco2)c1	i	3	-7	-2	i	10	nt	nt	nt	nt
CCOC(=O)N1CCC(N2CCCC(C(=O)c3cc(C)c(OC)c(C)c3)C2)CC1 (configuration not stated)	i	-2	-12	-3	i	3	nt	nt	nt	nt
O=C(COC(=O)c1ccc(C(F)(F)F)cc1)NC(=O)NC1CCCC1	i	2	-7	-1	nt	nt	nt	nt	nt	nt
Cc1ccccc1NC(=O)C1CCCN1S(=O)(=O)c1ccc2c(c1)n(C)c(=O)c(=O)n2C (configuration not stated)	i	1	9	12	25*	5	i	i	-1.1	5
CCOc1ccc(C(=O)NCC(C)NC(=O)c2ccc(OCC)cc2)cc1 (configuration not stated)	i	-1	10	0	25*	nt	i	i	-0.79	-11
COc1ccc(Cc2nc3ccc(C(=O)NCCCSC)cc3o2)cc1OC	i	3	8	-3	i	nt	nt	nt	nt	nt
Cc1ccc(C(=O)NC(=S)NNC(=O)COc2ccccc2C)cc1	i	2	-18	2	25*	-10	20%*	i	-0.92	-5
NC(=O)CSc1ncc(-c2ccc([N+](=O)[O-])cc2)[nH]1	i	0	3	4	i	-2	nt	nt	nt	nt
COc1cccc(OCCCCSc2ncccn2)c1	i	2	-8	-5	i	-7	nt	nt	nt	nt
COC(=O)c1cc(Br)c(=O)n(CCc2ccccc2)c1	i	-1	-8	3	i	0	nt	nt	nt	nt
O=C(Nc1ccc(F)cc1F)c1cc(-c2ccco2)on1	i	9	5	1	100*	-2	i	i	-1.2	-6
CCCC(=O)c1ccc(N2CCN(C(=O)c3ccccc3)CC2)c(F)c1	i	4	5	-4	25*	-9	i	i	-1.2	-20
